Assay outcomes deposited in PubChem BioAssay by Johns Hopkins Ion Channel Center.
KCNQ2 inh – rat KCNQ2 potassium channel inhibitors, primary screen, cell-based, CHO-K1, FluxOR thallium flux, B-score; 20 min; hits give low values; B-score at 10 µM; Potassium voltage-gated channel subfamily KQT member 2 (Rattus norvegicus), O88943; 310,000 tested, 1.1% active;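 active = fluorescence ratio B-score at most minus 3 library SDs, with starting brightness B-score within 2 library SDs, cut at about -5.5 in these data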
KCNQ2 pot – potentiators of rat KCNQ2 potassium channel; Potassium voltage-gated channel subfamily KQT member 2 (Rattus norvegicus), O88943; CHO-K1 KCNQ2, FluxOR thallium flux fluorescence; hits give high values; B-score at 10 µM; 310,000 tested, 0.54% active; AID 2239, 2010;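 active = fluorescence ratio B-score at least 3 SD of library B-scores, with initial fluorescence B-score within 3 of them, cut at about 5.3 in these data; same plate scores as AID 2156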;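 also: B-score of peak minus minimum over baseline fluorescence ratio after K+ and Tl+ stimulus; positive B-score means potentiation of KCNQ2 with more thallium influx and brighter signal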
KCNQ2 block conf – rat KCNQ2 potassium channel inhibitors, confirmation, cell-based, thallium flux | shares compounds with KCNQ2 inh | KCNQ2-expressing cells, inhibition; hits give low values | activity change, negative = inhibition, % at 10 µM | 1,000 tested, 57% active;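 also: 0% = vehicle wells and values are ratio percent relative to vehicle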
KCNQ1 spec – human KCNQ1 channel inhibition, counter-screen for KCNQ2 inhibitor project, cell-based, FluxOR thallium flux; shares compounds with KCNQ2 inh; KCNQ1-expressing cells, FluxOR thallium flux fluorescence; hits give low values; activity change, negative = inhibition, % at 10 µM; 1,000 tested, 15% active; AID 493026, 2011;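 active = activity change at least 3 SD of negative controls below their mean in both duplicate wells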;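 also: CHO cells stably transfected with KCNQ1 and depolarized by potassium stimulus; peak minus minimum fluorescence over baseline after thallium addition; 0% = vehicle negative control and -100% = blank without thallium stimulus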
Target sequence (P51787 whole entry, looked up): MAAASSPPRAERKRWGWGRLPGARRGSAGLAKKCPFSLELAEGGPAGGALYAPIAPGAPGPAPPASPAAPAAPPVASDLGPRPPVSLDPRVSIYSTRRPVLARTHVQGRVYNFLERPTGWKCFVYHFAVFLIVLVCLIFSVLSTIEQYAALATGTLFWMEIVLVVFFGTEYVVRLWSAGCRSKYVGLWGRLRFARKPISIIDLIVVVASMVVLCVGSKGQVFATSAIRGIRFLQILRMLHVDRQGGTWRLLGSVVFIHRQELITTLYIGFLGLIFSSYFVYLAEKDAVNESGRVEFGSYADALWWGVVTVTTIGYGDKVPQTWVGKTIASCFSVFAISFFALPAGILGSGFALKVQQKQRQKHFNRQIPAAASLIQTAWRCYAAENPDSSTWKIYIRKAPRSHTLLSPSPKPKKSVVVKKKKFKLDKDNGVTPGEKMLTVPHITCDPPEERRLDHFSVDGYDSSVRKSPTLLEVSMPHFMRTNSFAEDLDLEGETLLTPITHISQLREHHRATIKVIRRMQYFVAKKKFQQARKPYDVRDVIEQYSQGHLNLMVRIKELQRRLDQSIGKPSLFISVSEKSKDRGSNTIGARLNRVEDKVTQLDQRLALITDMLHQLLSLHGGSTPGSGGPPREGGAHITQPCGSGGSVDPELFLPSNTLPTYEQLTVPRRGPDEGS
CHO parental ctr – thallium flux change in parental CHO cells, counter-screen for KCNQ2 inhibitor project | shares compounds with KCNQ2 inh | hits give low values | 1,000 tested, 14% active | activity change, % at 10 µM;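 also: 0% = vehicle negative controls with stimulus buffer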
KCNQ2 patch conf – rat KCNQ2 channel inhibitors, confirmation, cell-based, automated patch clamp, single concentration; shares compounds with KCNQ2 inh; KCNQ2-expressing cells, automated patch clamp current; calls only at 10 µM; 550 tested, 49% active; AID 588531, 2011
An asterisk follows results filed as active; i = inactive; nt = not tested or not shown; + = active, no number. This is a sample that favours compounds with a hit; in the whole collection about 1.6% have one here. Unless noted, no rule for the calls is given here.

SMILES	KCNQ2 inh	KCNQ2 pot	KCNQ2 block conf	KCNQ1 spec	CHO parental ctr	KCNQ2 patch conf
CC(C)(C)N(Cc1ccccc1)C(=O)COC(=O)c1cccc([N+](=O)[O-])c1	-7*	-7	i	i	i	nt
Cc1ccc(-c2cc(C(=O)Nc3ccccc3C)c3ccccc3n2)o1	-10*	-10	-40%*	i	i	+
COc1ccc(CSc2nnc(-c3ccncc3)n2C)cc1F	i	nt	nt	nt	nt	nt
COc1ccc(Cl)cc1NC(=O)CN1CCN(S(=O)(=O)N2CCCCC2)CC1	i	0.7	nt	nt	nt	nt
CC1=NN(C(=O)c2ccc(Cn3ccc([N+](=O)[O-])n3)cc2)C(O)(C(F)(F)F)C1 (configuration not stated)	i	4.8	nt	nt	nt	nt
O=C(Nc1ccnn1C1CCN(Cc2cc(Cl)ccc2O)CC1)c1cccnc1	i	1	nt	nt	nt	nt
C=C(C)CN1CCN(S(=O)(=O)c2ccc(C)c(N(C)S(=O)(=O)c3ccc(C)cc3)c2C)CC1	-8.5*	-8.5	-32%*	-32%*	-25%*	i
Cc1ccc(-c2cc(-c3ccc(C)o3)nc(N)c2C#N)cc1	i	nt	nt	nt	nt	nt
COc1ccccc1N1CCN(C(=O)C(Cc2ccccc2)NC(=O)C2CCCCC2)CC1 (configuration not stated)	-7.4*	-7.4	-33%*	i	i	+
COc1ccc(-c2nc3ccccn3c2NCc2ccc3c(c2)OCO3)cc1	-8.4*	-8.4	i	i	i	nt
O=C(NCCc1ccc(Cl)cc1)C1CCN(S(=O)(=O)c2ccc(Br)s2)CC1	i	0.36	nt	nt	nt	nt
Cn1c(Cc2cccs2)nnc1SCC(=O)Nc1ccccc1F	i	nt	nt	nt	nt	nt
Cc1csc(CNC(=O)c2cc(COc3c(C)cccc3C)on2)n1	i	nt	nt	nt	nt	nt
Cc1ccc(OCC(=O)N(Cc2ccccc2)c2ccccn2)cc1	-8.2*	-8.2	i	i	i	nt
Cn1c(C(=O)N2CCc3ccccc3C2)cc2oc3ccccc3c21	-11*	-11	-16%*	i	i	+
CCOC(=O)CC(NS(=O)(=O)c1ccc2[nH]c(=O)sc2c1)c1ccc(C)cc1 (configuration not stated)	i	nt	nt	nt	nt	nt
Cc1cccc(N2C(=O)/C(=C\c3ccc(C(=O)O)cc3)c3ccccc3C2=O)c1	-9.1*	-9.1	-20%*	i	i	i
COc1ccc(-c2nnc(-c3ccc(F)cc3)o2)cc1	i	0.41	nt	nt	nt	nt
Cc1ccccc1OCC(=O)Nc1ccc(S(=O)(=O)N2CCCC2)cc1	i	nt	nt	nt	nt	nt
Cc1ccccc1CC1(CO)CCCN(C(=O)CCC(=O)c2ccccc2)C1 (configuration not stated)	-8.6*	-8.6	-30%*	i	i	+
Cc1ccccc1CNC(=O)c1ccccc1N(C)S(=O)(=O)c1ccccc1	-6.7*	-6.7	-40%*	-36%*	-28%*	+
C/C(=N\OCC(=O)Nc1cc(C)cc(C)c1)c1ccc2c(c1)OCCO2	i	nt	nt	nt	nt	nt
NS(=O)(=O)c1ccc(CNC(=O)c2ccc3c(=O)n4c(nc3c2)CCC4)cc1	i	nt	nt	nt	nt	nt
CC(C)C[C@H](NC(=O)N1CCn2c1nc1ccccc12)C(=O)NCc1ccccc1	-6.7*	-6.7	i	i	i	nt
Cc1nc(C(F)(F)F)nc(Nc2ccc(N=Nc3ccccc3)cc2)c1C#N	i	0.34	nt	nt	nt	nt
SMILES	KCNQ2 inh	KCNQ2 pot	KCNQ2 block conf	KCNQ1 spec	CHO parental ctr	KCNQ2 patch conf
Cc1ccc(NC(=O)CSCC(=O)Nc2ccccc2C(=O)N2CCCCC2)cc1	i	0.38	nt	nt	nt	nt
C=CCn1c(COc2ccccc2OC)nc2ccccc21	i	0.01	nt	nt	nt	nt
COC(=O)c1sccc1NC(=O)Nc1ccc(F)cc1F	i	0.65	nt	nt	nt	nt
O=C(c1ccccc1)c1nc2ccccc2n(CCCn2c(=O)c(C(=O)c3ccccc3)nc3ccccc32)c1=O	-9*	-9	i	i	i	nt
Cc1cccc(NC(=O)c2ccccc2OCC(=O)c2ccccc2)c1	-8.2*	-8.2	i	i	i	nt
CCCN(CC(=O)Nc1ccccc1OC)C(=O)c1cc(-c2cccs2)nn1-c1ccccc1	-9.3*	-9.3	-32%*	i	i	+
CC/C(=N\NC(=O)c1ccc2c(c1)OCO2)C12CC3CC(CC(C3)C1)C2	i	nt	nt	nt	nt	nt
Cn1nc(C(C)(C)C)cc1NC(=O)Nc1cc(Cl)cc(Cl)c1	i	2	nt	nt	nt	nt
CCOC(=O)c1c(-c2cccs2)csc1NC(=O)C(C)(C)C	-7*	-7	-35%*	-37%*	-34%*	i
OC(COC(c1ccc(F)cc1)c1ccc(F)cc1)CN1CCCC(C(F)(F)F)C1 (configuration not stated)	i	nt	nt	nt	nt	nt
CCc1nn(C(C)C(=O)N(C)Cc2ccccc2)c(=O)c2cc3occc3n12 (configuration not stated)	i	nt	nt	nt	nt	nt
Cc1cc(=O)oc2c(C)c(OCC(=O)Nc3cccnc3)ccc12	i	1.5	nt	nt	nt	nt
CC1CCC(=C(C#N)c2nc(-c3cc4ccccc4oc3=O)cs2)CC1 (configuration not stated)	-8.5*	-8.5	i	i	i	nt
COc1ccccc1OCC(=O)Nc1ccccc1C(=O)N1CCCCC1	i	nt	nt	nt	nt	nt
CCN(C(=O)CSc1nnc2c3ccccc3n(CC)c2n1)C1CCS(=O)(=O)C1 (configuration not stated)	i	0.29	nt	nt	nt	nt
Cc1ccc(-c2cc(C(=O)N3CC(C)OC(C)C3)c3ccccc3n2)o1 (configuration not stated)	-11*	-11	-33%*	i	i	+
COc1cc(C(=O)NC(=S)N(C)Cc2ccccc2)cc(OC)c1OC	i	nt	nt	nt	nt	nt
Cc1cccc(N2CCN(C(=O)N3CCCCC3)CC2)c1C	i	nt	nt	nt	nt	nt
C=CCN1C(=O)/C(=C/C=C2/N(CC)c3ccc(S(=O)(=O)N(C)C)cc3N2CC)SC1=S	i	nt	nt	nt	nt	nt
COc1ccc([N+](=O)[O-])cc1NC(=O)CSCc1ccccc1C	i	1.5	nt	nt	nt	nt
CN1CCN(C(=O)CCc2nc3ccccc3n2-c2ccccc2)CC1	i	1.9	nt	nt	nt	nt
Cc1ccc(C(=O)CCC(=O)Nc2ccccc2F)cc1	i	0.68	nt	nt	nt	nt
CCn1c(C(=O)N2CCC(Cc3ccccc3)CC2)cc2sccc21	-7.2*	-7.2	i	i	i	nt
CCOC(=O)c1nn(-c2ccccc2C)c(=O)cc1OCC(=O)N1CCN(c2ccccc2)CC1	i	0.05	nt	nt	nt	nt
COc1ccc(COCC(O)CN(Cc2ccco2)Cc2ccccc2O)cc1 (configuration not stated)	i	nt	nt	nt	nt	nt
